From PubChem BioAssay
HCMV inh: blocks human cytomegalovirus replication | activity change, negative = inhibition, % at 57.5 µM | HFF cells, HCMV-luciferase reporter, 72 h; hits give low values | actives 4.5% (n = 410,000); in the data active means activity change below about -60%; inconclusive means no clear call, values can overlap the other calls; inactive means above about -39%; further: on the % scale 0 is the no-effect control and ±100 the full control effect
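Two compound doses tested in HFFs infected with HCMV-luciferase, MOI 1 PFU/cell, 72 h at 37C. Lysate luminescence read with OneGlo; data normalized against buffer-only and 10uM Salinomycin inhibitor controls.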
HCV inhibitor: HCV inhibition; Huh7.5.1 HCVcc-Cre infection, luciferase reporter, 44 h; Potency, µM (titrated, usually from 41.8 µM), for the others: top-dose activity change, negative = inhibition, actives largely listed as inhibitors; actives 3.4% (n = 340,000); active means well fitted inhibition curve with a large enough effect; inconclusive means small, poorly fitted or top-dose-only effect, or another doubt; inactive means no such curve, though single readings can be large or run the other way; further: potency means the concentration at half of the fitted maximal effect; on the % scale 0 is the no-effect control and ±100 the full control effect
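Cells (1,000/well) were plated 4 h before compound, then infected with HCVcc-Cre virus (~0.5 moi). After 44 h further culture, infection was read as luciferase luminescence following a 15 min substrate incubation at room temperature.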
MARV entry inh: inhibitors of Marburg virus binding or cell entry; Marburg virus pseudotyped entry inhibition, cell reporter; Potency, µM (highest dose often 37.8 µM), inactives show top-dose activity change, negative = inhibition, usual class: inhibitors; actives 1.8% (n = 300,000); AID 540276; calls by dose curve; tested in HEK293 cells; further: potency means the concentration at half of the fitted maximal effect; on the % scale 0 is the no-effect control and ±100 the full control effect
SARS PLpro yeast: SARS-CoV PLP inhibition in yeast | actives 0.19% (n = 330,000) | AID 485353 | Potency, µM (highest dose often 32.9 µM), for the others: at the top dose activity, positive = growth rescue, usual class: activators | S. cerevisiae expressing SARS-CoV PLpro, growth rescue; calls by dose curve; further: potency means the concentration at half of the fitted maximal effect; 0% is about no effect; nearly all actives have a fitted effect of over 55% in size
Lassa entry inh: Lassa virus entry inhibition; Lassa virus pseudotype entry inhibition, cell reporter; Potency, µM (highest dose often 37.9 µM), for the others: at the top dose activity change, negative = inhibition, usual class: inhibitors; actives 1.2% (n = 300,000); calls by dose curve; tested in HEK293 cells; further: potency means the concentration at half of the fitted maximal effect; on the % scale 0 is the no-effect control and ±100 the full control effect; nearly all actives have a fitted effect of over 50% in size
FMDV antiviral: foot and mouth disease virus antiviral activity. AID 1159524. FMDV antiviral cell-based qHTS. actives 1.2% (n = 410,000). Potency, µM (doses to about 57.9 µM), for inactives: at the highest dose activity change, negative = inhibition, most hits filed as inhibitors; calls by dose curve; tested in HEK293T cells; further: read-out not given here; potency means the concentration at half of the fitted maximal effect; on the % scale 0 is the no-effect control and ±100 the full control effect; nearly all actives have a fitted effect of over 45% in size
* hit, by the source's call; ? = inconclusive; · = no result shown; [ ] = another dose, or the depositor's remark. Rows were chosen to be rich in hits. Some 8% of all compounds tested hit in one or more screens of this group.

SMILES	HCMV inh	HCV inhibitor	MARV entry inh	SARS PLpro yeast	Lassa entry inh	FMDV antiviral
CC1CCCC(C)N1C(=O)COC(=O)C12CC3CC(CC(Cl)(C3)C1)C2 (stereo unspecified)	-63*	-7%	·	-5%	·	-17%
CN(C)CCCN(C(=O)c1ccc(C(=O)c2ccccc2)cc1)c1nc2c(F)cccc2s1	-29	?	?	-2%	?	?
Cc1ccc(/C=C/c2onc(C)c2S(=O)(=O)N2CCC(C(=O)NCc3ccc(Cl)cc3)CC2)cc1	5	·	·	·	25%[46.1 µM]	0%
N#C/C(=C\c1cccc(Br)c1)C(=O)N1CCCCC1	-20	26%	?	-10%	-1%[46.1 µM]	?
Cc1cc(C)cc(OCC(=O)OC/C(O)=C(\C#N)c2nc3ccccc3[nH]2)c1	-81*	0%	?	1%	-18%	-11%
COc1ccc2nc(NC(=O)c3ccc(S(=O)(=O)N4CCC(C)CC4)cc3)sc2c1	25	·	·	·	-4%[46.1 µM]	?
CCc1ccccc1NC(=O)CSc1ncc(S(=O)(=O)c2ccccc2)c(N)n1	-14	·	·	·	1%[46.1 µM]	-26%
C=Cc1c(C)/c2[n-]/c1=C\c1[n-]c(c(CC)c1C)/C=c1\[n-]c3c(c1C)C(=O)C(C(=O)[O-])C=3c1[n-]c(c(C)c1CCC(=O)[O-])\C=2.[Cu].[Na+].[Na+] (stereo unspecified)	·	·	31µM*	·	?	·
